Each structure is given as a SMILES string. Records with an inconclusive call do not appear. Where a call stands in place of a potency, no number is given. Activity calls are given as the source filed them. The call rests on the fitted dose curve; in most records, active means well fitted curve in the direction sought with a large enough effect; inconclusive means small, poorly fitted or top-dose-only effect, or another doubt; inactive means no such curve, though single readings can be large; an effect the other way counts as inactive or inconclusive.

A short description of the first assay: Cytotoxicity counterscreen for NFkB agonists and antagonists (AID 624476).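 Further: cells exposed to compound for 48 hours.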 Further: potency means the concentration at half of the fitted maximal effect. To be noted: NFkB reporter cell line viability counterscreen; series mostly up to 46.1 µM. For orientation: A counterscreen serves to expose hits that act by an unwanted route or on another target.
Take `C[C@]1(c2nc3c(C(N)=O)cccc3[nH]2)CCCN1`: the Potency entry is “inactive”.

`CCCn1c(=O)c2[nH]c(C34CC5CC3C[C@@H](C5)C4)nc2n(CCC)c1=O`: the Potency result is “inactive”.

As for `COc1c(Cl)cc2c([nH]c3cnccc32)c1NC(=O)c1cccnc1C`, the Potency result is “inactive”.

As to `c1ccc(-c2nn3c(c2-c2ccnc4cc(OCCN5CCOCC5)ccc24)CCC3)nc1`, the Potency result is “inactive”.

As for `COc1ccccc1-c1cccc(-c2c(O)c3cc(C#N)c(Cl)cc3[nH]c2=O)c1`, the Potency result is “inactive”.

`COc1ccc(-c2c(-c3ccc(O)cc3O)n[nH]c2C)cc1`: the Potency result is “inactive”.

For the molecule `Cc1cccc(-c2nn(C(=S)Nc3ccccc3)cc2-c2ccnc3ccccc23)n1`, the Potency entry was “inactive”.

Turning to `CC1(C)CNc2cc(NC(=O)c3cccnc3NCc3ccncc3)ccc21`, the Potency result was “inactive”.

In the case of `CCCCCCCc1ccc(CCc2cccc(O)c2C(=O)O)cc1`, the Potency is 23.5 µM (active).

As for `CNC(=O)c1ccc(N2C(=S)N(c3ccc(C#N)c(C(F)(F)F)c3)C(=O)C2(C)C)cc1F`, the Potency entry was “inactive”.

Regarding `CN(C)c1ccc(C2Nc3ccc4ccccc4c3C3=C2C(=O)CC(C)(C)C3)cc1Br` (stereo not drawn), the Potency entry was “inactive”.

`O=C(C1CC1)N1CC[C@@H](Cn2c(-c3ccc(-c4ccc5occc5c4)cc3)nc3cnccc32)C1`: the Potency entry was “inactive”.

Turning to `O=C(OCC#CCSc1nnc(-c2ccc3ccccc3c2)o1)c1cc2ccccc2s1`, the Potency entry is “inactive”.

Take `COCCNCCCn1c(C(=O)CF)c(-c2ccc(C)cc2)c2c(N)ncnc21`: the Potency entry is “inactive”.

With `CCOc1ccc(Cc2cc([C@@H]3O[C@H](CO)[C@@H](O)[C@H](O)[C@@H]3O)ccc2Cl)cc1`, the Potency entry is “inactive”.

Take `NC(=O)c1ccc(-c2nc(-c3ccc4c(c3)OCCO4)c(-c3ccccn3)[nH]2)cc1`: the Potency result was “inactive”.

A further assay is described as follows: qHTS Assay for Identification of Small Molecule Agonists for NFkB Signaling Pathway. (AID 624478). The settings on record: NFkB pathway reporter cell assay, agonist mode, cells co-stimulated with 10 pM TNF alpha; series mostly up to 46.1 µM. The essentials:
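NFkB-bla ME-180 cells carry a beta-lactamase reporter. They received compound plus TNF alpha at 10 pM final (its EC50) for 5 h at 37 C. Reporter activity was read as 460/530 nm emission ratio after 2 h LiveBLAzer substrate loading.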
On the technique in general: Quantitative high-throughput screening tests each substance at several concentrations.
As to `OCCC#Cc1nc(-c2ccc(F)cc2)c(-c2ccncc2)n1CCCc1ccccc1`, the result was inactive.

In the case of `Cc1cc([C@@H](C)Nc2ccccc2C(=O)O)c2nc(N3CCOCC3)cc(=O)n2c1`, the molecule was called inactive.

On to `COc1cc2nccc(Oc3ccc(NC(=O)NC4CC4)c(Cl)c3)c2cc1C(N)=O`, for which the molecule was called inactive.

As to `COc1cc(F)c(F)c(Nc2ccc(I)cc2F)c1NS(=O)(=O)C1(C[C@H](O)CO)CC1`, the result was inactive.

Turning to `C[C@]1(c2nc3c(C(N)=O)cccc3[nH]2)CCCN1`, the outcome was inactive.

For the molecule `CCCn1c(=O)c2[nH]c(C34CC5CC3C[C@@H](C5)C4)nc2n(CCC)c1=O`, the molecule was classed as inactive.

As to `C/C(=C\C(=O)Nc1ccccc1C(=O)O)c1ccc2ccccc2c1`, the molecule was called inactive.

For the molecule `CC[C@H](Nc1ncnc2nc[nH]c12)c1nc2cccc(F)c2c(=O)n1-c1ccccc1`, the result was inactive.

`CC(C)(C)OC(=O)CN(Cc1ccc(Cl)cc1)Cc1ccc([N+](=O)[O-])s1`: the result was inactive.

As for `O=C(Nc1cccnc1)N1CCC(Cc2cccc(Oc3ccc(C(F)(F)F)cn3)c2)CC1`, the molecule was called inactive.

As to `CCn1c(-c2nonc2N)nc2c(C#CC(C)(C)O)ncc(OC[C@H]3CCCNC3)c21`, the call was inactive.

`CN(C)C(=O)c1ccc(S(=O)(=O)c2ccc(NC(=O)[C@@](C)(O)C(F)(F)F)c(Cl)c2)cc1`: the molecule was called inactive.

As for `Cc1c(CCOc2ccc(C(=O)O)cc2)c2cc(Cl)ccc2n1C(c1ccccc1)c1ccccc1`, the molecule was called inactive.

`COc1c(Cl)cc2c([nH]c3cnccc32)c1NC(=O)c1cccnc1C`: the result was inactive.

For `c1ccc(-c2nn3c(c2-c2ccnc4cc(OCCN5CCOCC5)ccc24)CCC3)nc1`, the result was inactive.

In the case of `Cc1cc(C=c2sc3nc4ccccc4n3c2=O)c(C)n1-c1ccccc1`, the molecule was called inactive.

Regarding `COc1ccccc1-c1cccc(-c2c(O)c3cc(C#N)c(Cl)cc3[nH]c2=O)c1`, the outcome was inactive.

`CCOc1ccn(-c2ccc(F)cc2)c(=O)c1C(=O)Nc1ccc(Oc2ccnc(N)c2Cl)c(F)c1`: the molecule was called inactive.

With `COc1ccc(-c2c(-c3ccc(O)cc3O)n[nH]c2C)cc1`, the result was inactive.

Regarding `Cc1cccc(-c2nn(C(=S)Nc3ccccc3)cc2-c2ccnc3ccccc23)n1`, the call was inactive.

On to `O=C(O)c1ccc(-c2c[nH]c3ccc(-c4ccccc4)cc23)cc1C1CCCC1`, for which the molecule was called inactive.

`COc1cc(Nc2ncc3c(n2)-c2ccc(Cl)cc2C(c2c(F)cccc2OC)=NC3)ccc1C(=O)O`: the result was inactive.

With `CC1(C)CNc2cc(NC(=O)c3cccnc3NCc3ccncc3)ccc21`, the molecule was classed as inactive.

`CCCCCCCc1ccc(CCc2cccc(O)c2C(=O)O)cc1`: the molecule was called inactive.

On to `CNC(=O)c1ccc(N2C(=S)N(c3ccc(C#N)c(C(F)(F)F)c3)C(=O)C2(C)C)cc1F`, for which the molecule was classed as inactive.

Turning to `Cc1cc(SCc2sc(-c3ccc(C(F)(F)F)cc3)nc2C)ccc1OCC(=O)O`, the result was inactive.

Consider `Cc1cc2c(F)c(Oc3ncnn4cc(OC[C@@H](C)O)c(C)c34)ccc2[nH]1`, for which the molecule was called inactive.

For the molecule `CN(C)c1ccc(C2Nc3ccc4ccccc4c3C3=C2C(=O)CC(C)(C)C3)cc1Br` (stereo not drawn), the call was inactive.

In the case of `CN(C)c1ccc(Nc2nc(N)n(C(=O)c3c(F)cccc3F)n2)cc1`, the molecule was classed as inactive.

As to `O=C(C1CC1)N1CC[C@@H](Cn2c(-c3ccc(-c4ccc5occc5c4)cc3)nc3cnccc32)C1`, the call was inactive.

Regarding `CCOc1ccc(Cc2cc([C@@H]3O[C@H](CO)[C@@H](O)[C@H](O)[C@@H]3O)ccc2Cl)cc1`, the molecule was classed as inactive.

For the molecule `NC(=O)c1ccc(-c2nc(-c3ccc4c(c3)OCCO4)c(-c3ccccn3)[nH]2)cc1`, the molecule was classed as inactive.

The values above are taken from PubChem BioAssay (NCATS).
